Hit rate of the full screen: of about 320,000 compounds, about 2,100 (0.66%) were called active. About 53% were inconclusive and are not listed. The call rests on the fitted dose curve; in most records, active means well fitted inhibition curve with a large enough effect in the signal ratio, with a control signal flat (not every such curve was filed as active); inconclusive means small, poorly fitted or top-dose-only effect, or effect the other way, or a change in a side signal; inactive means flat fitted curve, though single readings scatter; the % refers to the signal ratio. The sample as a whole holds a higher share of actives than the screen did.
Potency means the concentration at half of the fitted maximal effect.

A short description of the experiment: qHTS Assay for Lipid Storage Modulators in Drosophila S3 Cells.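 On cell number change: cells counted by Cell Tracker Red CMTPX staining in the red channel.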 On lipid storage change, negative = inhibition: on the % scale 0 is the no-effect control and ±100 the full control effect. To be noted: BODIPY lipid droplet fluorescence, 18-24 h, cells fed with added oleic acid; cell number change: measured here: cell count max response; series mostly up to 46.1 µM; lipid storage change, negative = inhibition: at the top concentration. The gist of the method: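 Drosophila S3 cells loaded with oleic acid (400 uM, as added) and compounds at several concentrations; lipid droplets imaged by 488-nm laser-scanning cytometry, 500–530 nm intensity and object ratio to cell channel. Percent activity normalized to 20 uM Triacsin C.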
In general terms: qHTS replaces the single test concentration by a dilution series.
With `COc1ccccc1Oc1nc([N+](=O)[O-])nn1CC(N)=O`, the “lipid storage change, negative = inhibition” value was 22.6% (inactive) and the cell number change is -6.43%.

Take `Cc1cc(C(=O)CN2C(=O)C(=O)N(Cc3ccccc3)C2=O)c(C)n1Cc1ccc(F)cc1`: the “lipid storage change, negative = inhibition” value is 18.7% (inactive) and the cell number change was -8.57%.

In the case of `CCn1c(CSc2nc3ccccc3s2)nnc1SCC(=O)NCC(=O)OC`, the Potency is 25.9 µM (active) and the cell number change was -13.2%.

In the case of `O=C(c1cc(C2CC2)nn1-c1ccccc1)N1CCN(S(=O)(=O)c2ccccc2)CC1`, the Potency was 16.4 µM (active) and the cell number change is -11.8%.

`Nc1[nH]nc2nc(N3CCOCC3)nc(-c3ccccc3)c12`: the compound was called inactive and the cell number change was found to be -23.8%.

As for `COc1ccc2c(c1)c(CC(=O)OCC(N)=O)c(C)n2C(=O)c1ccc(Cl)cc1`, the “lipid storage change, negative = inhibition” value was 20.6% (inactive) and the cell number change is -0.195%.

Take `CC1CCN(CCCNC(=O)C2CCC(CNS(=O)(=O)c3cccc4nsnc34)CC2)CC1` (stereo not drawn): the outcome was inactive.

Turning to `CSc1ccc(S(=O)(=O)N2CCC(C(=O)NCc3ccncc3)CC2)cc1`, the “lipid storage change, negative = inhibition” value is -5.08% (inactive) and the cell number change came out at 19.2%.

In the case of `Cc1ccc2c(N)c(C(=O)N(c3ccccc3)c3ccccc3)sc2n1`, the “lipid storage change, negative = inhibition” value was 0.972% (inactive) and the cell number change was 1.13%.

On to `C/C(=N/Nc1ccc([N+](=O)[O-])cc1)c1c[nH]c2ccccc12`, for which the Potency was 4.11 µM (active) and the cell number change is -24.9%.

With `CCOC(=O)COc1ccc(Br)cc1/C=C/c1[nH]c(=O)[nH]c(=O)c1[N+](=O)[O-]`, the “lipid storage change, negative = inhibition” value was 7.09% (inactive) and the cell number change is -18.1%.

For the compound `Cc1ccc(S(=O)(=O)CCC(=O)Nc2nc(-c3cccnc3)cs2)cc1`, the Potency was 13 µM (active) and the cell number change stood at -24.9%.

In the case of `Cc1csc(NC(=O)c2cccc(Cn3nc(C)c(Br)c3C)c2)n1`, the “lipid storage change, negative = inhibition” value is 12.7% (inactive) and the cell number change turned out to be -7.75%.

Turning to `COc1ccc2ccccc2c1/C=N/NC(=O)c1ccc([N+](=O)[O-])cc1`, the “lipid storage change, negative = inhibition” value was -10.6% (inactive) and the cell number change came to -15.8%.

Take `N#C/C(=C\c1c(N2CCCCCC2)nc2ccccn2c1=O)C(=O)NC1CCS(=O)(=O)C1` (stereo not drawn): the “lipid storage change, negative = inhibition” value was 20.6% (inactive).

As for `COc1cc(/C=C/C(=O)OCC(=O)N(C)C2CCS(=O)(=O)C2)ccc1OC(F)F` (stereo not drawn), the “lipid storage change, negative = inhibition” value was -10.5% (inactive) and the cell number change was 9.45%.

With `COc1ccc(CCNC(=O)C2CCC(=O)N2Cc2ccccc2Cl)cc1OC` (stereo not drawn), the “lipid storage change, negative = inhibition” value was -20.8% (inactive) and the cell number change was -14.8%.

With `C=CCN(Cc1cn(C)nc1-c1cccc(Cl)c1)C1CCS(=O)(=O)C1` (stereo not drawn), the “lipid storage change, negative = inhibition” value was 7.59% (inactive) and the cell number change was -4.76%.

For `Cc1cccc(C2NC(c3cccc(C)c3)C([N+](=O)[O-])C(C)(C)C2[N+](=O)[O-])c1` (stereo not drawn), the Potency was 5.17 µM (active) and the cell number change is 3.3%.

Regarding `CCCS(=O)(=O)Nc1cccc(-c2ccc3nnc(C)n3n2)c1`, the “lipid storage change, negative = inhibition” value was 5.14% (inactive) and the cell number change is 7.15%.

For the compound `O=C(C1=C(O)C(=O)N(CC2CCCO2)C1c1ccc(Cl)cc1)c1ccco1` (stereo not drawn), the compound was classed as inactive and the cell number change is 18.3%.

With `CCS(=O)(=O)N1Cc2ccccc2CC1C(=O)Nc1ccc(C)cc1` (stereo not drawn), the compound was called inactive.

For the compound `O=C(NCC(O)c1ccc2ccccc2c1)c1c(F)cccc1F` (stereo not drawn), the call was inactive and the cell number change was determined as 4.67%.

As for `O=C(O)COc1c(-c2ccccc2)oc2ccccc2c1=O`, the Potency was 23.1 µM (active) and the cell number change was 10.5%.

Regarding `CCOc1ccc(N2C(=O)Cc3ccccc3C2=O)cc1`, the Potency was 29.1 µM (active) and the cell number change worked out at 0.833%.

On to `CCc1nn(CCCC(=O)NCc2ccccc2C)c(=O)c2cc3occc3n12`, for which the compound was called inactive and the cell number change was determined as -19.5%.

For `S=C1NCCOCCNC(=S)NCCOCCOCCN1`, the “lipid storage change, negative = inhibition” value is -11.6% (inactive) and the cell number change was 28%.

In the case of `Cc1cccc(-c2noc(CN(C(=O)C34CC5CC(CC(C5)C3)C4)C(C)C)n2)c1`, the “lipid storage change, negative = inhibition” value is 24.8% (inactive) and the cell number change was 15.9%.

On to `COc1ccc2nc(/C=N/NC(=O)[C@H](CCSC)NC(=O)OC(C)(C)C)ccc2c1`, for which the “lipid storage change, negative = inhibition” value was 0.135% (inactive) and the cell number change is 13.4%.

On to `COC(=O)c1cc(C(=O)OCC(=O)NCc2cccs2)cc([N+](=O)[O-])c1`, for which the “lipid storage change, negative = inhibition” value was -3.38% (inactive) and the cell number change was -8.04%.

In the case of `CC(=O)Oc1ccccc1N(C(C)=O)S(=O)(=O)c1ccc(C)cc1`, the outcome was inactive and the cell number change was -8.62%.

In the case of `c1ccc(-c2cn(C[C@H]3CC[C@@H]([C@@H]4CC[C@H](Cn5cc(-c6ccccn6)nn5)O4)O3)nn2)nc1`, the “lipid storage change, negative = inhibition” value was 7.69% (inactive) and the cell number change amounted to 28.2%.

On to `Cc1c(C)c2c(OCC(=O)NCc3ccco3)cc3c(c2oc1=O)CCC(C)(C)O3`, for which the “lipid storage change, negative = inhibition” value was 22.1% (inactive) and the cell number change was 6.15%.

For the compound `CCN1CCN(S(=O)(=O)Cc2ccccc2Cl)CC1`, the “lipid storage change, negative = inhibition” value is -13.1% (inactive) and the cell number change is -8.44%.

Consider `CCC(N1CCOC1=O)S(=O)(=O)c1ccc(C)cc1` (stereo not drawn), for which the Potency was 25.9 µM (active) and the cell number change was -15.9%.

Consider `COc1ccc(S(=O)(=O)Nc2c(NC3CCCCC3)c3ccccc3oc2=O)cc1Cl`, for which the call was inactive and the cell number change is -20.1%.

Consider `COc1ccc(-n2c(/C=C(\C)O)nc(=O)c3c(C)cc(C)nc32)cc1`, for which the call was inactive.

Consider `COc1ccc(Cn2nnc3c(=O)[nH]c(C4CCN(S(=O)(=O)c5ccc(C)cc5)CC4)nc32)cc1`, for which the Potency was 13 µM (active) and the cell number change turned out to be -52.1%.

On to `O=C(C1=C(O)C(=O)N(CC2CCCO2)C1c1cccc(Cl)c1)c1ccco1` (stereo not drawn), for which the Potency was 0.82 µM (active) and the cell number change was -5.86%.

Consider `O=C(COC(=O)Cc1ccc(Br)cc1)NC1CCCCCC1`, for which the “lipid storage change, negative = inhibition” value is -20.9% (inactive) and the cell number change was found to be -16.9%.

For `COc1ccc(N(C)S(=O)(=O)c2cccc(C(=O)Nc3nc(C)c(C(C)=O)s3)c2)cc1`, the Potency was 1.16 µM (active).

For the compound `O=C(O)c1cccc(-c2ccc(/C=C3/SC(=Nc4ccccc4)N(Cc4cccnc4)C3=O)o2)c1`, the “lipid storage change, negative = inhibition” value was 6.57% (inactive) and the cell number change was -5.87%.

Turning to `CC1CCc2nc(N)c(C#N)c(-c3cccn3C)c2C1` (stereo not drawn), the “lipid storage change, negative = inhibition” value is 12% (inactive).

On to `Cc1ccc(S(=O)(=O)N2CCOCC2)cc1NC(=O)COc1ccc2c(C)cc(=O)oc2c1`, for which the result was inactive.

For `O=C(Cn1[nH]c(=O)c2ccccc2c1=O)Nc1cccnc1`, the “lipid storage change, negative = inhibition” value was -4.67% (inactive) and the cell number change was found to be 7.37%.
